Assay outcomes as filed in PubChem BioAssay.
Cycloheximide cs: counter-screen for Shiga toxin inhibitors: cycloheximide protein synthesis inhibition. max response, %. AID 2314. actives 12% (n = 300,000). cell reporter, cycloheximide protein synthesis inhibition counterscreen; in the data active = max response mostly above about 13%, no sharp cut-off; inactive = mostly below about 14%; also: read at 38.3 µM for the half of the compounds with a filed dose
HCMV inh: blocks human cytomegalovirus replication | actives 4.5% (n = 410,000) | activity change, negative = inhibition, % at 57.5 µM | HFF cells, HCMV-luciferase reporter, 72 h; stronger effect = lower value; in the data active = activity change below about -60%; inconclusive = no clear call, values can overlap the other calls; inactive = above about -39%
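Steps: HFFs plated, 16 h 37C; compounds added; HCMV-luciferase added to MOI 1 PFU/cell; 72 h 37C; OneGlo reagent, 5 min room temperature; luminescence read, normalized to controls.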
Shiga inhibitor: inhibitors of Shiga toxin in Vero cells; Vero cells, Shiga toxin protein synthesis inhibition reporter; actives 9.2% (n = 290,000); inhibition, % at 38.7 µM; in the data active = inhibition mostly above about 28%, no sharp cut-off; inactive = mostly below about 43%
HCV inh: inhibitors of hepatitis C virus infection. Huh7.5.1 HCVcc-Cre infection, luciferase reporter, 44 h. actives 3.4% (n = 340,000). Potency, µM (titrated, usually from 41.8 µM), hits mostly inhibitors
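Cells (1,000/well) were plated 4 h before compound, then infected with HCVcc-Cre virus (~0.5 moi). After 44 h further culture, infection was read as luciferase luminescence following a 15 min substrate incubation at room temperature.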
Pf growth 96h: P. falciparum growth inhibition at 96 hours. P. falciparum luciferase reporter growth, 96 h. Potency, µM (highest dose often 28.7 µM), hits mostly inhibitors. actives 6.9% (n = 320,000). AID 504834
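P. falciparum expressing integrated firefly luciferase grown in erythrocytes (2% hematocrit, 0.05% parasitemia final) with compounds for 96 hours at 37 C, 5% CO2. Growth inhibition read as loss of luminescence after adding luciferase detection reagent.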
Pf growth 48h: P. falciparum growth inhibition at 48 hours (one generation); AID 504832; P. falciparum luciferase growth in erythrocytes, 48 h; Potency, µM (top dose mostly 28.7 µM), actives largely listed as inhibitors; actives 5.9% (n = 310,000)
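Luminescence readout; reporter = integrated firefly luciferase in P. falciparum. RBC culture at 2% hematocrit, 0.1% parasitemia final, 37 C/5% CO2; decreased signal taken as growth inhibition.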
Of the large screens only hits and unclear results are named; the others gave an inactive call. Hits are enriched below; roughly 21% of the tested compounds scored in any of these assays. Unless noted, calls follow the shape of the dose curve; as a rule, active = well fitted inhibition curve with a large enough effect; inconclusive = small, poorly fitted or top-dose-only effect, or another doubt; inactive = no such curve, though single readings can be large or run the other way.

Cc1ccc2cc(/C=N/NC(=O)c3ccc(F)cc3)c(Cl)nc2c1	none
Cc1c(Cl)cccc1NC(=O)CNS(=O)(=O)c1cccs1	none (no result: Cycloheximide cs, Shiga inhibitor, HCV inh, Pf growth 96h, Pf growth 48h)
CC1Nc2ccccc2C(=O)N1NS(=O)(=O)c1ccccc1 (stereo unspecified)	none
Cc1ccccc1OCC(O)CNC1CCCC1 (stereo unspecified)	Pf growth 96h inconclusive, Pf growth 48h inconclusive (no result: Shiga inhibitor)
Cc1ccc(CC2SC(=O)NC2=O)cc1Cl (stereo unspecified)	none
Cn1nc(C(=O)NNC(=O)c2ccccc2Br)c2ccccc2c1=O	none (no result: Cycloheximide cs, Shiga inhibitor)
Cc1cccc(Nc2nc(N)c([N+](=O)[O-])c(NCc3ccco3)n2)c1	HCV inh inconclusive, Pf growth 96h inconclusive, Pf growth 48h inconclusive
COc1ccc(NC(=O)CCCn2c(=O)[nH]c3ccccc3c2=O)cc1	Pf growth 48h 2.3µM
CCN1CCN(c2cc(C(C)(C)C)nc3c(-c4ccccc4)c(C)nn23)CC1	HCMV inh -74.9, HCV inh 3.98µM (no result: Pf growth 48h)
COc1cc(C(CC(=O)N2CCCC2)c2c(OC)cc(OC)c3c(-c4ccccc4)cc(=O)oc23)cc(OC)c1OC (stereo unspecified)	HCV inh inconclusive, Pf growth 96h 3.7µM, Pf growth 48h 5.22µM
Fc1ccc(Cn2cccc2C2=NC(c3ccccc3)CO2)cc1 (stereo unspecified)	Cycloheximide cs 69, Shiga inhibitor 75, Pf growth 96h inconclusive
COc1ccc(N2CCN(C(=O)CCS(=O)(=O)c3ccc4c(c3)NC(=O)CO4)CC2)cc1	Pf growth 96h inconclusive
COCCN=C1Sc2nc3ccc(C)cc3cc2CN1Cc1ccco1	Cycloheximide cs 52, Shiga inhibitor 114, Pf growth 96h inconclusive (no result: Pf growth 48h)
NC(=O)C1CN(C(=O)c2cccc(S(=O)(=O)N3CCc4ccccc43)c2)c2ccccc2O1 (stereo unspecified)	HCMV inh -105, Pf growth 96h inconclusive, Pf growth 48h 8.3µM (no result: Cycloheximide cs, Shiga inhibitor)
COc1ccc(Cl)cc1NC(=O)CSc1cn(CC(=O)N2CCCCCC2)c2ccccc12	none (no result: Cycloheximide cs, Shiga inhibitor, HCV inh, Pf growth 96h, Pf growth 48h)
Cc1ccc(Nc2nc(C(=O)N3CCC(C(=O)NCCN4CCOCC4)CC3)cs2)cc1	Pf growth 96h 4.7µM, Pf growth 48h inconclusive
O=C(O)c1cc(=S)nc[nH]1	none (no result: Cycloheximide cs, Shiga inhibitor, Pf growth 96h, Pf growth 48h)
O=C(NCC(=O)N1CCN(S(=O)(=O)c2ccccc2)CC1)c1ccc2ccccc2c1	none (no result: Cycloheximide cs, Shiga inhibitor)
COc1cc(NC(=O)CCc2nnc3ccc(N4CCCCC4)nn23)cc(OC)c1OC	Pf growth 96h 10.4µM, Pf growth 48h inconclusive
CCN(CC)CCn1c(=S)[nH]c2ccc(Cl)cc2c1=O	Pf growth 48h 12µM
Cc1cc(NC(=O)CSc2ccc(-c3ccc4c(c3)OCO4)nn2)no1	none (no result: HCV inh)
Nc1cc(C(F)(F)F)cc([N+](=O)[O-])c1N	HCV inh inconclusive
COc1c(Cl)cc(Cl)cc1C(=O)n1nc(C)cc1C	none
Cc1ccc(CN=Cc2[nH]c3ccc(Br)c(Cl)c3c2O)cc1	HCV inh inconclusive, Pf growth 48h 3.29µM (no result: Pf growth 96h)
COc1ccc(C(c2nnnn2C(C)(C)C)N2CCN(C(=O)c3ccco3)CC2)cc1 (stereo unspecified)	HCMV inh inconclusive
CCCCCCCCCCCC(=O)NC(Cc1ccc(OC)c([N+](=O)[O-])c1)C(=O)O (stereo unspecified)	none
c1sc2[n+](c1C13CC4CC(CC(C4)C1)C3)CCS2	HCMV inh -63.8, Pf growth 96h 2.94µM, Pf growth 48h 2.33µM
COc1ccc(C(CC(=O)N2CCN(c3ccccc3)CC2)c2c(OC)cc(OC)c3c(-c4ccccc4)cc(=O)oc23)cc1 (stereo unspecified)	Pf growth 96h inconclusive, Pf growth 48h inconclusive (no result: HCMV inh, HCV inh)
CC(C)C(NC(=O)c1cccc(S(=O)(=O)N2CCOCC2)c1)C(=O)NCc1ccc(Cl)cc1 (stereo unspecified)	HCV inh inconclusive, Pf growth 48h inconclusive (no result: Cycloheximide cs, Shiga inhibitor)
Cc1c(NC(=O)Nc2cccc(C#N)c2)c(=O)n(-c2ccccc2)n1C	Pf growth 96h 3.7µM
CCc1cc(C(=O)Cc2nc3ccccc3s2)c(O)cc1OCC(=O)O	none
N#CCOc1ccc2oc(-c3ccco3)cc(=O)c2c1	none (no result: HCMV inh, HCV inh)
O=C(Nc1ccc(-c2cscn2)cc1)C1CCCN(Cc2ccccc2)C1 (stereo unspecified)	Cycloheximide cs 24, HCV inh inconclusive, Pf growth 96h inconclusive, Pf growth 48h inconclusive
O=C(CSc1nnc(-c2ccc3c(c2)OCO3)o1)Oc1ccccc1	none (no result: Cycloheximide cs, Shiga inhibitor, HCV inh, Pf growth 96h, Pf growth 48h)
COc1cccc(-c2nc3c(c(C)nn3-c3ccccc3)c3cc(OC)c(OC)cc23)c1	none (no result: Cycloheximide cs, Shiga inhibitor, HCV inh, Pf growth 96h, Pf growth 48h)
COc1ccc(NC(=O)c2nc[nH]c2C(=O)N2CCN(c3ccccc3)CC2)cc1	HCMV inh -72, Pf growth 96h inconclusive
COCCNC(=O)C(c1ccc(C)cc1)N(Cc1cccs1)C(=O)CCC(=O)Nc1ccccn1 (stereo unspecified)	none
COc1ccc(CNC(=O)C2CCN(C(=O)c3csc(Nc4ccc(C)cc4)n3)CC2)cc1	HCV inh 11µM, Pf growth 48h 8.3µM
COc1ccc(CNC(=O)Cc2c(C)c3c(cc(C)c4c(C)coc43)oc2=O)cc1	none (no result: Cycloheximide cs, Shiga inhibitor, HCV inh, Pf growth 96h, Pf growth 48h)
O=C(O)COc1ccccc1/C=N/NC(=O)CSc1nnc(SCc2ccccc2)s1	none
S=C1NCCc2ccc(Cl)cc2C1c1ccccc1Cl (stereo unspecified)	Pf growth 96h inconclusive, Pf growth 48h 12µM
Brc1ccc(Oc2ncc(CN3CCOCC3)s2)cc1	Cycloheximide cs 33
COc1cccc(OC)c1C1=NCC(=O)Nc2c1oc1ccc(Br)cc21	HCMV inh -95, HCV inh inconclusive, Pf growth 96h 1.9µM, Pf growth 48h inconclusive
COc1ccc(C2N(C(=O)CN3CCCC3)CCCN2S(=O)(=O)c2ccccc2)cc1 (stereo unspecified)	Pf growth 96h inconclusive, Pf growth 48h 5.2µM
NC(=O)c1c(NC(=O)CN2CCCC2)sc2c1CCCC2	Cycloheximide cs 26, Shiga inhibitor 21, HCV inh inconclusive, Pf growth 96h 12µM
NC(N)=NCCCC(NC(=O)c1ccccc1)C(=O)Nc1ccc2ccccc2c1 (stereo unspecified)	HCV inh inconclusive, Pf growth 96h 10.4µM, Pf growth 48h inconclusive (no result: Cycloheximide cs, Shiga inhibitor)
CC1(C)CC2CC(C)(CN2/C=N/c2sc3c(c2C#N)CC(C)(C)NC3(C)C)C1 (stereo unspecified)	HCMV inh -88, HCV inh inconclusive, Pf growth 96h inconclusive, Pf growth 48h inconclusive
O=C(CNC(=O)c1cccc(S(=O)(=O)N2CCc3ccccc32)c1)Nc1ccccc1Br	HCMV inh -83, HCV inh inconclusive (no result: Cycloheximide cs, Shiga inhibitor, Pf growth 96h, Pf growth 48h)
O=C(CCS(=O)(=O)Cc1ccccc1)Nc1ncc([N+](=O)[O-])s1	Cycloheximide cs 39, HCMV inh -96, Shiga inhibitor 58, HCV inh inconclusive
O=C1OC(c2ccccc2)(c2ccccc2)c2ccccc21	none (no result: Cycloheximide cs, Shiga inhibitor, Pf growth 96h, Pf growth 48h)
Cc1ccc(NC(=O)c2cccc(N3C(=O)CCC3=O)c2)nc1	none (no result: Pf growth 96h)
